According to PubChem BioAssay (Tox21):
Records with an inconclusive call do not appear. Calls of active or inactive are those of the source. Calls follow the shape of the dose curve; as a rule, active = well fitted curve in the direction sought with a large enough effect in the signal ratio in the repeat runs (not every such curve was filed as active); inconclusive = weak or mixed curves, or a change in a side signal; inactive = no such curve, though single readings can be large or run the other way; the % refers to the signal ratio.

Test: qHTS assay to identify small molecule agonists of the NFkB signaling pathway (AID 1159509)
Details: NFkB-bla ME-180 cells, beta-lactamase FRET ratio, 5 h; series mostly up to 61 µM
Description: National Center for Advancing Translational Sciences [NCATS]
NIH Chemical Genomics Center [NCGC]
U.S. Environmental Protection Agency [EPA]
National Institutes of Environmental Health Sciences [NIEHS]
National Toxicology Program [NTP]
U.S. Food and Drug Administration [FDA]
Transcription factors and their stimulated target gene expression play pivotal roles across many cellular processes including responses to environmental stimuli. Proper regulation of associated pathways is critical to maintain cell health and function. Constitutive activation of transcription factor pathways has been implicated in tumors as it may block cellular functions such as apoptosis and lead to invasion and metastasis. One important transcription factor that stimulates gene expression in response to cytokines, UV radiation, and other stimuli is nuclear factor-kappa B (NFkB). To measure activation of the NFkB pathway, the CellSensor NFkB-bla ME-180 cell line (Life Technologies, Carlsbad, CA) that stably expresses beta-lactamase reporter gene under the regulation of a NF-kB response element was used. This assay allows measurement of the NFkB pathway activity induced by compounds in a ME-180 cell line. This system quantitates NF-kB activity using a FRET-based assay system where beta-lactamase expression disrupts FRET, allowing for fluorescent measurement of activity. This cell line has been used to screen the Tox21 10K compound library and to identify compounds that induce the NFkB pathway activity.
Tox21 Assay Protocol Summary:
NFkB-bla ME-180 cells were dispensed at 2,000 cells/6 uL of assay medium per well into black wall/clear-bottom 1536-well plates using a Multidrop Combi (ThermoFisher Scientific, Waltham, MA) dispenser. After the assay plates were incubated at 37 C and 5% CO2 for an overnight, 23 nL of compounds dissolved in DMSO, positive controls or DMSO only was transferred to the assay plate by a Pintool station (Kalypsys, San Diego, CA). The assay plates were incubated at 37 C and 5% CO2 for 5 hr. One uL of LiveBLAzer B/G FRET substrate (Life Technologies) was added using a Flying Reagent Dispenser (Aurora Discovery, San Diego, CA) and the plates were incubated at room temperature for 1.5 hr. Fluorescence intensity (405 nm excitation, 460 nm and 530 nm emissions) was measured using an Envision plate reader (PerkinElmer, Shelton, CT).
With `CC(C)N1C(=O)c2ccccc2C1=O` the outcome was “inactive”.
For `COC(=O)CCCCCCCCC(=O)OC`, the outcome was “inactive”.
With `CCCCc1ccc2cccc(S(=O)(=O)O)c2c1` the outcome was “inactive”.
In the case of `O=C(CCOCCOCCOCCOCCC(=O)Nc1c(I)cc(I)c(C(=O)O)c1I)Nc1c(I)cc(I)c(C(=O)O)c1I`, the outcome is reported as “inactive”.
For `CCc1cc(S(=O)(=O)O)c2cc(C(C)C)cccc1-2`, the outcome was “inactive”.
In the case of `CC(C)(C)CC(C)(C)N`, the outcome is reported as “inactive”.
In the case of `COC[C@H](c1ccc(C(F)(F)F)cc1)N1CCN(C2(C)CCN(C(=O)c3c(C)ncnc3C)CC2)C[C@H]1C`, the outcome is reported as “inactive”.
For `c1cc(CN2CCCCC2)cc(OCCCNc2nc3ccccc3s2)c1`, the outcome was “inactive”.
In the case of `CCCc1ccccc1O`, the outcome is reported as “inactive”.
In the case of `OC1OC[C@@H](O)[C@H](O)[C@H]1O` (stereo not given in full), the outcome is reported as “inactive”.
With `CNc1ncnc2nc[nH]c12` the outcome was “inactive”.
With `CNC(=O)c1c(I)c(NC(=O)CCCCC(=O)Nc2c(I)c(C(=O)O)c(I)c(C(=O)NC)c2I)c(I)c(C(=O)O)c1I` the outcome was “inactive”.
For `CCCCc1ccc(N)cc1`, the outcome was “inactive”.
With `CCCC(C)CO` (stereo not given) the outcome was “inactive”.
With `NC(=O)c1c(Cl)cccc1Cl` the outcome was “inactive”.
For `NC1CCN(c2cccc(Cl)n2)CC1`, the outcome was “inactive”.
In the case of `CC(C)COC(=O)c1ccccc1O`, the outcome is reported as “inactive”.
With `C(=C(c1ccccc1)c1ccccc1)c1ccccc1` the outcome was “inactive”.
For `O=C(O)c1ccccc1-c1ccc(C(F)(F)F)cc1`, the outcome was “inactive”.
With `COc1nc(C)nc(N)n1` the outcome was “inactive”.
With `NC(CS)C(=O)O` (stereo not given) the outcome was “inactive”.
In the case of `CCN(CC)C(=O)c1ccc(O)c(OC)c1`, the outcome is reported as “inactive”.
With `OCC(CO)(CO)COCC(CO)(CO)CO` the outcome was “inactive”.
In the case of `NC(=O)Nc1nc2ccccc2[nH]1`, the outcome is reported as “inactive”.
With `C1COCCO1` the outcome was “inactive”.
For `C=C(C)C(=O)OCCCCCCCCCCCCCCCCCC`, the outcome was “inactive”.
With `CN(C)C(=O)C(CCN1CCC(O)(c2ccc(Cl)cc2)CC1)(c1ccccc1)c1ccccc1` the outcome was “inactive”.
In the case of `COCc1ccc(COC)cc1`, the outcome is reported as “inactive”.
For `Nc1[nH]c(=O)ncc1F`, the outcome was “inactive”.
For `CCCC(=O)O[C@]1(C(=O)CCl)[C@@H](C)C[C@H]2[C@@H]3CCC4=CC(=O)C=C[C@]4(C)[C@@]3(F)C(=O)C[C@@]21C`, the outcome was “inactive”.
For `Nc1cc(N)cc(C(=O)O)c1`, the outcome was “inactive”.
For `OCc1ccccn1`, the outcome was “inactive”.
With `C#CC(O)C(CC)CCCC` (stereo not given) the outcome was “inactive”.
In the case of `COC(=O)CCCC(=O)O`, the outcome is reported as “inactive”.
In the case of `CC(C)(C)C(=O)/C=C/c1ccc(Cl)cc1`, the outcome is reported as “inactive”.
In the case of `O=C(O)C1CCC1`, the outcome is reported as “inactive”.
In the case of `O=C1OC(=O)c2cc([N+](=O)[O-])ccc21`, the outcome is reported as “inactive”.
For `C=CC(=O)N1CCOCC1`, the outcome was “inactive”.
With `COC(=O)c1ccc(C(=O)OC)c(C(=O)OC)c1` the outcome was “inactive”.
For `CC1CCN(CCCC(=O)c2ccc(F)cc2)CC1`, the outcome was “inactive”.
